Bioassay records (PubChem)
Compounds with a hit are over-represented: about 11% of the library has one in this group of screens.
PNC assembly inh = blocks assembly of the perinucleolar compartment | PC3M PTB-GFP, PNC prevalence imaging, 16 h; hits give low values | activity change (PNC), negative = inhibition, % at 10 µM | 140,000 compounds, 3.1% hits;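 active = readout at or below -70, meaning at least 70% loss of cells showing the perinucleolar compartment, a nuclear body marking cancer cells; inconclusive = readout between -30 and a set limit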
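Compounds are pinned in duplicate onto adhered PC3M cells stably expressing GFP-tagged PTB and incubated 16 h at 37 C. Cells are then fixed, nuclei stained with Hoechst, and PNC-positive cells counted.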
ALDH1A1 block = inhibitors of human aldehyde dehydrogenase 1A1. P00352. Purified ALDH1A1, NADH fluorescence, propionaldehyde substrate. Potency, µM (top dose mostly 75.3 µM), most hits filed as inhibitors. 220,000 compounds, 7.3% hits. AID 1030
Target sequence (P00352 whole entry, looked up): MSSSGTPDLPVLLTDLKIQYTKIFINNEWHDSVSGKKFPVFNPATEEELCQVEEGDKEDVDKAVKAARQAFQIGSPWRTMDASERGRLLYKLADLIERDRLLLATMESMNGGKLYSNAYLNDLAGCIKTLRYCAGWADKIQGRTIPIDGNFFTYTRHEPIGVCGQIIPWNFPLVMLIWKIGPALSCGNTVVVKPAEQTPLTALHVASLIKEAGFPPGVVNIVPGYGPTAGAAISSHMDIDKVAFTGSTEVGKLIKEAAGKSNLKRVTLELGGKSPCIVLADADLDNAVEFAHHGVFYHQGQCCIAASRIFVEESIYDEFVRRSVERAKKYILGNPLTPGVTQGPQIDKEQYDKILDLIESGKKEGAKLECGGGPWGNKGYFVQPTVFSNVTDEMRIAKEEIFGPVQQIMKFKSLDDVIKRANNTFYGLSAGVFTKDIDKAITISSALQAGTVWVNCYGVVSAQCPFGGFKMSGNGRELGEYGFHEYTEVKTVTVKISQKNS
HPGD block = blocks human HPGD enzyme activity. 150,000 compounds, 4.3% hits. purified HPGD, NADH fluorescence kinetic, PGE2 substrate. Potency, µM, actives largely listed as inhibitors. AID 894
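20 nM HPGD preincubated 15 min at room temperature with compound in 50 mM Tris-HCl pH 8, 0.01% Tween 20. Started with 1 mM NAD+ and 30 uM prostaglandin E2; NADH fluorescence (360/450 nm) read 5 times over 30-s intervals, last minus first.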
Hits are given with their value; 0 = inactive; ? = inconclusive; - = no result shown; [ ] = remark or other dose. Unless noted, calls follow the shape of the dose curve; as a rule, active = well fitted inhibition curve with a large enough effect (not every such curve was filed as active); inconclusive = small, poorly fitted or top-dose-only effect, or another doubt; inactive = no such curve, though single readings can be large or run the other way.

SMILES | PNC assembly inh | ALDH1A1 block | HPGD block
Cc1cc(OCC(=O)N2CCCC2)ccc1Cl | ? | 0 | 0
COCC(=O)Nc1cc(C(=O)Nc2ccccc2)ccc1Cl | - | 0 | -
Cc1ccc(-n2[nH]c(C)c(C=Nc3ccc(S(=O)(=O)Nc4nccs4)cc3)c2=O)cc1 | 0 | 0 | ?
CCOc1cccc(SCc2noc(C(=O)NCCOC)c2C(=O)O)c1 | 0 | ? | 0
O=C(NC(=S)NNC(=O)c1ccccc1F)c1cccnc1 | - | 7.08µM | -
COc1cc(NC(=O)Cc2cccs2)c(C(=O)O)cc1OC | - | 0 | -
O=C1NC(Cc2c[nH]c3ccccc23)C(=O)N1Cc1ccc(CN2C(=O)NC(Cc3c[nH]c4ccccc34)C2=O)cc1 (stereo not drawn) | - | 0 | -
c1ccc(C2CC(c3ccccc3)n3c(nc4ccccc43)N2)cc1 (stereo not drawn) | 0 | 0 | 0
Clc1ccc2nc(SCc3nnc(-c4ccccc4)o3)[nH]c2c1 | 0 | 11µM | 18µM
CCOC(=O)c1ccc[n+](C(C)C(=O)c2ccc(-c3ccccc3)cc2)c1 (stereo not drawn) | 0 | 5.6µM | 0
CCCCc1ccc(NC=C2C(=O)OC3(CCCCC3)OC2=O)cc1 | 0 | ? | 0
CCc1sc(NC(=O)c2cc3ccccc3oc2=O)nc1-c1cccs1 | 0 | 0 | 0
O=S(=O)(c1ccccc1)N1CCC2(CC1)CN(c1ccccc1)C2 | - | 14µM | 0
CC(CCC(=O)O)C1CCC2C3CC[C@H]4CC(O)CC[C@@]4(C)C3C=C[C@]12C (stereo partly drawn) | - | 0 | 0
COc1nc(OC)nc(N2CCC(NC(=O)C(Cc3ccc(C(C)C)cc3)NC(C)=O)CC2)n1 (stereo not drawn) | 0 | 0 | 0
CC(=O)Nc1nonc1-c1nc2ccccc2n1CCC#N | 0 | ? | 0
Cc1cccc(N2C(N)=NC(N)=NC23CCCCC3)c1 | ? | 0 | 0
COc1ccc(C(=O)C(OC(=O)CNC(=O)c2ccco2)c2ccccc2)cc1 (stereo not drawn) | 0 | 20µM | 0
Cc1cc2cc(C)c(SCC(=O)NCc3ccco3)nc2cc1C | - | 0 | -
CC(C)(C)CC(=O)NCCCCCCNC(=O)CC(C)(C)C | 0 | 0 | 0
CCOc1cc(C(=O)N/N=C(\C)Cc2ccc(OC)cc2)cc(OCC)c1OCC | 0 | 0 | 0
O=C(CCl)Nc1cn(-c2ccccc2)nc1-c1ccccc1 | - | 14.1µM | -
Cc1cc(NC(=S)NC(=O)/C=C/c2ccc(S(=O)(=O)N3CCOCC3)cc2)ccc1Br | - | 0 | -
COC(=O)c1ccc(Cl)c(NC(=O)c2ccc(-c3ccccc3)cc2)c1 | 0 | 0 | 0
O=C(CSc1cc(Cl)ccc1Cl)NCC1CCCO1 (stereo not drawn) | 0 | 0 | 6.3µM
SMILES | PNC assembly inh | ALDH1A1 block | HPGD block
O=C(NCCN1CCOCC1)c1ccc(Cc2nc3ccccc3[nH]2)cc1 | - | 0 | 0
CC(C)CO/N=C1/C[C@@H](O)[C@@H](O)[C@@H]2[C@@H]3C(=O)N(C(C)(C)C)C(=O)[C@H]3CC[C@@H]12 | - | 0[13.5 µM] | -
CC(O)c1nc2ccccc2n1CCCCOc1ccccc1 (stereo not drawn) | - | 0 | -
Cc1ccccc1Cn1nc(C)c(NC(=O)/C=C/c2cnn(C)c2C)c1C | ? | 0 | 0
CCSc1cc(N2CCOCC2)nc(-c2ccc(Cl)cc2)n1 | ? | 0 | 0
CC(C)OC(=O)c1cc2ccccc2oc1=O | 0 | ? | 0
CCN(CC)S(=O)(=O)c1ccc(N2CCCC2)c(NS(=O)(=O)c2ccc(OC)cc2)c1 | 0 | 2.51µM | 0
COc1cc(C(=O)Nc2c(C)cc(C)cc2C)c(Br)c(OC)c1OC | - | 0 | -
COc1cccc2cc(C(=O)NCc3ccco3)c(=Nc3ccc(C(=O)O)cc3)oc12 | ? | 16µM | ?
CCCCn1c(/N=C/c2c[nH]c3ccccc23)nc2ccccc21 | 0 | 25µM | 0
COc1cc2c(cc1OC)-c1c(OC)c(OC)cc3ccnc(c13)C2=O | 0 | 0 | 8.9µM
COc1cccc(C2C(C#N)=C(N)Oc3c2oc(CO)cc3=O)c1 (stereo not drawn) | 0 | 0 | 0
COc1cccc(N2C(=O)C(CC(=O)Nc3ccc(F)cc3)N(C3CCCCC3)C2=O)c1 (stereo not drawn) | 0 | 0 | 0
O=C(NCc1ccccn1)c1ccc(NC(=O)c2ccco2)cc1 | ? | ? | 14µM
Cc1ccc(-c2csc3ncnc(OCC(=O)NC(=O)NCc4ccco4)c23)cc1 | -124.8 | ? | ?
O=C(NC1CC1)c1ccc(S(=O)(=O)NC2CCCCCC2)cc1 | 0 | 0 | 0
Nc1ccccc1NC1CCCCC1 | - | 0 | -
COc1ccc(O)c(/C=c2/sc3nc4cc(C)c(C)cc4n3c2=O)c1 | ? | ? | 7.94µM
O=C(N/C(=C/c1ccc(Br)cc1)C(=O)N1CCCC1=O)c1ccco1 | - | 0 | -
Cc1onc(-c2c(F)cccc2Cl)c1C(=O)N[C@H]1C(=O)N2[C@H]1SC(C)(C)[C@H]2C(=O)O | - | 0 | 0
COc1ccc(CC(=O)Oc2cc(C)[nH]c(=O)c2[N+](=O)[O-])cc1 | ? | 0 | 0
CCCCC[C@H](O)/C=C/[C@H]1C=CC(=O)[C@@H]1CCCCCCC(=O)O | - | 0 | 0
O=C1Nc2ccc(Br)cc2C1(O)Cc1ccccn1 (stereo not drawn) | -113.7 | 0 | 0
CC(C)CC(=O)N1CCN(Cc2ccc3c(c2)OCO3)CC1 | 0 | ? | 0
O=[N+]([O-])c1cc(-c2ncccn2)c([N+](=O)[O-])s1 | 0 | 2.2µM | 28µM
SMILES | PNC assembly inh | ALDH1A1 block | HPGD block
COc1ccc(NC(=O)Nc2sc(=S)n(C)c2C)cc1 | - | 16µM | -
COc1ccc(C(=O)OC(C)C(=O)Nc2cc(C(F)(F)F)ccc2Cl)c(OC)c1OC (stereo not drawn) | 0 | 0 | 25µM
Cn1nc(C(=O)Nc2sc3c(c2C#N)CCCC3)ccc1=O | - | 2.2µM | -
CC(Cl)C(=O)NN=C(c1ccccc1)c1ccccc1 (stereo not drawn) | - | 1µM | -
CO | - | 0 | 0
O=C1C2C3C=CC([C@@H]2C(=O)N1Cc1cccnc1)C31CC1 (stereo partly drawn) | 0 | 0 | 0
Cc1ccc2ccc(S(=O)(=O)n3nc(C)cc3C)cc2c1 | 0 | 0.891µM | ?
C#CCn1cc(/C=N/NC(=O)COc2cccc3cccnc23)c2ccccc21 | 0 | 10µM | 0
CN(C)c1ccc(NS(=O)(=O)c2ccc(-c3csnn3)cc2)cc1 | - | 8.91µM | -
CNC(=O)CSc1nnc(-c2ccccn2)n1Cc1ccco1 | - | 0 | -
CCOCCOC(=O)C1=C(C)N(C)C(=O)NC1c1ccccc1Cl (stereo not drawn) | 0 | 0 | 0
COc1ccc2c(c1)C(SCC(=O)NCCc1ccc(Cl)cc1)CC(C)(C)O2 (stereo not drawn) | 0 | 0 | 0
CC(OC(=O)c1ccc2c(=O)n3c(nc2c1)CCCCC3)C(=O)Nc1ccc(F)cc1Cl (stereo not drawn) | ? | 0 | 0
COC(=O)c1ccc(N2CCN(S(=O)(=O)c3ccc(C)cc3)CC2)c([N+](=O)[O-])c1 | ? | 0 | 0
Cc1ccc(-c2cc(C(=O)Nc3c(C)n(C)n(-c4ccccc4)c3=O)[nH]n2)c(O)c1 | 0 | 0 | 0
O=C1C2C3C=CC(CO)(O3)C2C(=O)N1c1ccc(-c2ccccc2)cc1 (stereo not drawn) | ? | 0.13µM | 1.4µM
